A short description of assay [1]: TOX21_p53_BLA_p2_viability: Viability Assessment in the Tox21 HCT-116 p53 Agonism Beta-lactamase Assay, Phase 2 (AID 2283591).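 Further: compound exposure lasted 16 h at 37 °C; actives lower the ATP signal meaning cytotoxicity.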 In outline:
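Cytotoxicity readout: CellTiter-Glo ATP luminescence, 30 min at room temperature, after the beta-lactamase read. Cells were HCT116 exposed 16 h at 37C to compounds pin-transferred at 217-fold dilution from DMSO stocks.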

Assay [2] in a line: TOX21_p53_BLA_p3_viability: Viability Assessment in the Tox21 HCT-116 p53 Agonism Beta-lactamase Assay, Phase 3 (AID 2283593).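 Further: cells exposed to compound for 16 h before reading.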 The gist of the method:
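Cellular ATP was quantified by CellTiter-Glo luminescence, read after 30 min at room temperature. Beforehand, HCT116 cells (4000/well) received compound 5 h post-seeding, 217-fold diluted from DMSO, then incubated 16 h at 37C.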

For assay [3], the target named is Cellular tumor antigen p53 (Homo sapiens) (UniProt P04637). Kind of assay: TOX21_p53_BLA_p3_ratio: Tox21 HCT-116 p53 Agonism Beta-lactamase Assay, Ratio, Phase 3 (AID 2283596). The gist of the method:
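Cells were seeded at 4000/well, rested 5 h at 37C, then dosed with DMSO compound solutions (217-fold dilution) for 16 h. CCF4-AM substrate was loaded for 2 h at room temperature, and the 460/530 nm emission ratio was fitted for gain of signal versus DMSO.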

Assay [4] can be described thus: TOX21_p53_BLA_p5_viability: Viability Assessment in the Tox21 HCT-116 p53 Agonism Beta-lactamase Assay, Phase 5 (AID 2283600). In outline: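 Workflow: seed 4000 cells per well, wait 5 h, add compounds (DMSO, 217-fold dilution), incubate 16 h, load CCF4-AM 2 h, add CellTiter-Glo, read luminescence after 30 min.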
Assay [5] has as its target Cellular tumor antigen p53 (Homo sapiens) (UniProt P04637). Kind of assay: TOX21_p53_BLA_p4_ratio: Tox21 HCT-116 p53 Agonism Beta-lactamase Assay, Ratio, Phase 4 (AID 2283601). The gist of the method:
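Signal is the blue/green (460nm/530nm) ratio of cleaved versus uncleaved CCF4-AM substrate, read after 2 h substrate loading. Cells were HCT116 carrying the p53-responsive beta-lactamase reporter, dosed 16 h at 37C, 5% CO2; CellTiter-Glo measured in parallel.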

Assay [6] can be described thus: TOX21_p53_BLA_p4_viability: Viability Assessment in the Tox21 HCT-116 p53 Agonism Beta-lactamase Assay, Phase 4 (AID 2283597).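 Further: hits lower the luminescence signal meaning cytotoxicity.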 In outline: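 Readout: ATP luminescence (CellTiter-Glo), measured 30 min after reagent addition at RT. The reagent followed a 2 h CCF4-AM incubation, and the cells had been exposed to compound for 16 h at 37C.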
Assay [7] concerns the target Cellular tumor antigen p53 (Homo sapiens) (UniProt P04637). Description: TOX21_p53_BLA_p5_ratio: Tox21 HCT-116 p53 Agonism Beta-lactamase Assay, Ratio, Phase 5 (AID 2283599). The gist of the method:
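Beta-lactamase reporter ratio (blue 460 nm over green 530 nm, 405 nm excitation) after 2 h CCF4-AM loading, in HCT-116 cells exposed 16 h at 37 C to compounds pinned at 217-fold dilution. Increases relative to DMSO baseline scored.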

The nature of assay [8]: CCTE_Harrill_HTTr_Viability_MCF7: CCTE's 6-hour Cell Viability Assessment for the High-Throughput Transcriptomics (HTTr) Platform, in MCF-7 cells cultured in DMEM + 10% fetal bovine serum, Harrill Lab (AID 2284010; active means hit-call score of the fitted dose curve at least 0.9, where 1 is the maximum; inactive means score below 0.9). In outline:
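Eight-point concentration series, six-hour exposure. Propidium iodide exclusion imaged to assess membrane integrity as a cytotoxicity readout; bidirectional fitting was done with DMSO as negative control and activity baseline.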

Assay [9] is described as follows: CCTE_Harrill_HTTr_Apoptosis_MCF7: CCTE's 6-hour Apoptosis Assessment for the High-Throughput Transcriptomics (HTTr) Platform, in MCF-7 cells cultured in DMEM + 10% fetal bovine serum, Harrill Lab (AID 2284011; active means hit-call score of the fitted dose curve at least 0.9, where 1 is the maximum; inactive means score below 0.9). The gist of the method: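 MCF-7 (DMEM + 10% FBS), 384-well; 8-pt dilution series, 6 h chemical exposure; caspase-3/7 activation via CellEvent Caspase 3/7 Green, HCI; bidirectional fit vs DMSO.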

The nature of assay [10]: CCTE_Harrill_HTTr_CellCount_MCF7: CCTE's Cell Proliferation Assessment for the High-Throughput Transcriptomics (HTTr) Platform, Harrill Lab (AID 2284012).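 Further: intended direction is loss of nuclei count meaning fewer cells.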 In outline: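 For this full-screen endpoint, MCF-7 cultures received eight compound dilutions for six hours. Well nuclei counts from Hoechst imaging were analyzed relative to DMSO.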

Each structure is given as a SMILES string. Records with an inconclusive call do not appear. The source made the active and inactive calls. How the source made its calls, unless noted: active means hit-call score of the fitted dose curve at least 0.9, where 1 is the maximum; inconclusive means response in the unintended direction; inactive means score below 0.9.

Sequence of Cellular tumor antigen p53 (Homo sapiens) (P04637 whole entry, looked up): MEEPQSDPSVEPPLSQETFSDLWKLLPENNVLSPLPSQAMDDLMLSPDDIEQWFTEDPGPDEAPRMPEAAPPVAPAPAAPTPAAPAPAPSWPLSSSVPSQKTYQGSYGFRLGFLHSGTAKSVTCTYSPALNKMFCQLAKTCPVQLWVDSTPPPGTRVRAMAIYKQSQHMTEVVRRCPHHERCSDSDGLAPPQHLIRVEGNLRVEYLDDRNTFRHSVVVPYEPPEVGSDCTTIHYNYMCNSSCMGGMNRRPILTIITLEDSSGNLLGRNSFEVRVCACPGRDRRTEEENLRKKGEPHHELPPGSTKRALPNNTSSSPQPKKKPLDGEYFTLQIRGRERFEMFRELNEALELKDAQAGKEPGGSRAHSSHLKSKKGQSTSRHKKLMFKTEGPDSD

`OCCOCC#CCOCCO`: the molecule was called inactive in assay [1], in assay [2], in assay [3], in assay [4] and in assay [5].

For `CC(C(O)c1ccc(O)cc1)N1CCC(Cc2ccccc2)CC1` (configuration not stated), the result in assay [1], in [2], in [6] and in assay [7] was inactive.

Regarding `O=C(O)c1ccccc1Cl`, the call in assay [1], in assay [2], in assay [3], in [7], in [4] and in assay [5] was inactive.

As to `NS(=O)(=O)c1cc2c(cc1C(F)(F)F)NC(Cc1ccccc1)NS2(=O)=O` (configuration not stated), the call in [1], in assay [2], in assay [3], in [7], in assay [4] and in assay [5] was inactive.

As to `COC(=O)[C@H]1[C@H]2C[C@@H]3c4[nH]c5cc(OC)ccc5c4CCN3C[C@H]2C[C@@H](OC(=O)COc2ccc(OC)cc2)[C@@H]1OC`, the call in assay [1], in [2], in assay [3], in [7], in [4] and in assay [5] was inactive.

In the case of `O=S(=O)(O)c1ccc2c(N=Nc3ccc(S(=O)(=O)O)c4ccccc34)c(O)c(S(=O)(=O)O)cc2c1`, the molecule was called inactive in assay [1], in assay [2], in assay [3], in [7], in assay [4] and in assay [5].

For `COc1ccc2[nH]c(S(=O)Cc3ncc(C)c(OC)c3C)nc2n1` (configuration not stated), the molecule was called inactive in assay [1], in [2], in assay [3] and in assay [5].

Turning to `COc1ccc([C@@H]2Sc3ccccc3N(CCN(C)C)C(=O)[C@@H]2OC(C)=O)cc1`, the call in [1], in assay [4], in assay [5], in assay [8] and in [9] was inactive. Further, the AC50 (usually the concentration at which the activity in the assay is half-maximal) in [2] is 38800 nM (active); in assay [3], 43600 nM (active).

On to `CC(COC(=O)c1ccccc1)OC(=O)c1ccccc1` (configuration not stated), for which the result in assay [1], in [2], in assay [3], in assay [7], in assay [4] and in [5] was inactive.

As to `O=c1[nH]ncc2ccccc12`, the molecule was classed as inactive in assay [1], in [2], in assay [6], in [7] and in assay [5].

In the case of `CC(C)CCOC(=O)c1ccc(N(C)C)cc1`, the result in assay [1], in assay [2], in [6], in [7], in [4] and in assay [5] was inactive.

As to `CC(O)[C@@H]1NC(=O)[C@H](CCCCN)NC(=O)[C@@H](Cc2c[nH]c3ccccc23)NC(=O)[C@H](Cc2ccccc2)NC(=O)[C@@H](NC(=O)[C@H](N)Cc2ccccc2)CSSC[C@@H](C(=O)N[C@H](CO)[C@@H](C)O)NC1=O` (some centres not stated), the call in assay [1], in assay [2], in [6], in assay [7] and in assay [4] was inactive.

Consider `CC(C)Nc1cccnc1N1CCN(C(=O)c2cc3cc(NS(C)(=O)=O)ccc3[nH]2)CC1`, for which the molecule was called inactive in assay [1], in [2], in assay [6] and in assay [4].

For the molecule `C[C@H]1O[C@@H](O[C@H]2CC[C@@]3(C)[C@H](CC[C@@H]4[C@@H]3C[C@@H](O)[C@]3(C)[C@@H](C5=CC(=O)OC5)CC[C@]43O)C2)C[C@H](O)[C@@H]1O[C@H]1C[C@H](O)[C@H](O[C@H]2C[C@H](O)[C@H](O[C@@H]3O[C@H](CO)[C@@H](O)[C@H](O)[C@H]3O)[C@@H](C)O2)[C@@H](C)O1`, the half-maximal activity concentration (AC50) was 284 nM (active) in [1], 296 nM (active) in [2], 337 nM (active) in [6] and 353 nM (active) in assay [4].

`Cc1ccccc1CNc1ncnc2c1ncn2[C@@H]1O[C@H](CO)[C@@H](O)[C@H]1O`: the result in assay [1], in [2], in assay [6], in assay [7], in assay [4] and in [5] was inactive.

On to `CCCCCCCCCCCCCCCCCCOCCO`, for which the molecule was called inactive in [1], in [2], in [6], in assay [7] and in [4].

`O=C(OCC1(COC(=O)c2cccnc2)CCCC(COC(=O)c2cccnc2)(COC(=O)c2cccnc2)C1O)c1cccnc1`: the molecule was classed as inactive in assay [1], in [2], in assay [6] and in assay [4].

In the case of `O=[N+]([O-])c1ccc(F)cc1F`, the molecule was classed as inactive in [1], in assay [2], in assay [6], in [7] and in assay [4].

With `OCCN(CCO)CCN(CCO)CCO`, the molecule was called inactive in [1], in assay [2], in assay [6], in assay [7] and in [4].

`c1cc(CN2CCCCC2)cc(OCCCNc2nc3ccccc3s2)c1`: the molecule was classed as inactive in assay [1], in assay [2], in assay [6] and in assay [4].

On to `Cn1c(N)c(N=O)c(=O)n(C)c1=O`, for which the molecule was classed as inactive in assay [1], in [2], in assay [6] and in assay [4].

Consider `Oc1cc2c(cc1O)[C@H]1c3ccc(O)c(O)c3OC[C@@]1(O)C2`, for which the result in [1], in assay [2], in assay [6] and in assay [7] was inactive.

For the molecule `COCCCOc1cc(C[C@@H](C[C@H](N)[C@@H](O)C[C@H](C(=O)NCC(C)(C)C(N)=O)C(C)C)C(C)C)ccc1OC`, the call in assay [1], in assay [2], in assay [6], in [7] and in assay [4] was inactive.

With `CCN1CCOCC1`, the outcome in assay [1], in assay [2], in assay [6], in assay [7] and in [4] was inactive.

As for `N#Cc1ccc(C(=O)O)cc1`, the molecule was called inactive in assay [1], in assay [2], in [6], in assay [7], in assay [4] and in assay [5].

Turning to `Oc1cccc2cc3cccc(O)c3c(O)c12`, the result in assay [1], in assay [2], in [6], in assay [7] and in assay [5] was inactive.

With `CCC(=O)OCC(=O)[C@@]1(OC(=O)CC)[C@@H](C)C[C@H]2[C@@H]3CCC4=CC(=O)C=C[C@]4(C)[C@@]3(F)[C@@H](O)C[C@@]21C`, the molecule was classed as inactive in [1], in assay [2], in [6], in [7] and in assay [5].

On to `NC12CC3CC(CC(C3)C1)C2`, for which the outcome in [1], in assay [2], in assay [6], in [7], in assay [4] and in assay [5] was inactive.

Consider `CCCCCCCCCCCCCCCC(=O)OC[C@@H](NC(=O)C(Cl)Cl)[C@H](O)c1ccc([N+](=O)[O-])cc1`, for which the molecule was called inactive in [1], in [2], in [6] and in [4].

Consider `CC(=O)CCCCn1c(=O)c2c(ncn2C)n(C)c1=O`, for which the outcome in assay [1], in assay [2], in [6], in assay [7], in [4] and in [5] was inactive. In addition, the result in assay [8], in [9] and in assay [10] was inactive.

Regarding `Cc1ccc(C2(O)CCN(CCCC(=O)c3ccc(F)cc3)CC2)cc1`, the result in assay [1], in [2], in assay [6], in [7], in assay [4] and in assay [5] was inactive.

As to `O=C(CCCN1CCC(O)(c2cccc(C(F)(F)F)c2)CC1)c1ccc(F)cc1`, the result in [1], in [2], in assay [6], in assay [4] and in [5] was inactive.

These data come from PubChem BioAssay (EPA / NIEHS).
